# In PubChem BioAssay (EPA / NIEHS):
# Calls of active or inactive are those of the source. Rule for the calls: active = hit-call score of the fitted dose curve at least 0.9, where 1 is the maximum; inactive = score below 0.9.
# Read-out: Transforming growth factor beta 1 (TGFb1), TGFB1 (gene 7040)
# Assay: BSK_BE3C_TGFb1: BioMAP Diversity Plus: BE3C Assay for Transforming growth factor beta 1 (TGFb1) Biomarker Activity (AID 2283036;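 for outcome: TGF-b1 protein level measured by ELISA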)
# Details: primary human bronchial epithelial cells; actives raise or lower the signal
# How it was run: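 TGF-b1 measured via ELISA, 24 h after chemical dosing of human bronchial epithelial cells (BE3C). Overt cytotoxicity assessed in parallel by SRB (0.1%, TCA-fixed, 560 nm); analysis bidirectional relative to DMSO.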
SMILES,AC50,outcome
O=C(O)C1C2CCC(O2)C1C(=O)O (centres undefined),18.6 µM (active),
Nc1ccc(Cl)cc1N,,inactive
OCCCl,,inactive
c1ccc2c(c1)-c1cccc3cccc-2c13,,inactive
CCCCCCCCn1sccc1=O,5.55 µM (active),
c1ccc(C2CO2)cc1 (centres undefined),,inactive
CC(C)(C)OOC(C)(C)CCC(C)(C)OOC(C)(C)C,,inactive
c1ccc2c(c1)oc1ccccc12,,inactive
CN(C)c1ccc(C(=O)c2ccc(N(C)C)cc2)cc1,,inactive
Oc1ccccc1Cl,,inactive
Clc1ccccc1Cl,,inactive
O=C(N[C@H](c1ccccc1)[C@@H]1CN2CCC1CC2)c1c(Cl)ccc(C(F)(F)F)c1Cl,19.4 µM (active),
ClCCOCCCl,,inactive
Cc1ccc([N+](=O)[O-])cc1,,inactive
CO[C@@H]1[C@H](OC(=O)NC(=O)CCl)CC[C@]2(CO2)[C@H]1[C@@]1(C)O[C@@H]1CC=C(C)C,,inactive
Nc1ccc([N+](=O)[O-])cc1,,inactive
Nc1ccc(Oc2ccc(N)cc2)cc1,,inactive
CC(C)(O)c1cnn2c(-c3ccc(F)c(-c4c(F)cccc4C#N)c3)cnc2n1,31.4 µM (active),
OCCCBr,,inactive
[O-][Cl+]O,,inactive
C1=Cc2cccc3cccc1c23,,inactive
CN(C)C(=O)Nc1ccc(Cl)cc1,,inactive
ClC1=C(Cl)C2(Cl)C3C(Cl)C=CC3C1(Cl)C2(Cl)Cl (centres undefined),20 µM (active),
Cc1ccc(N=C=O)cc1N=C=O,,inactive
O=Cc1ccco1,,inactive
CCCSC(=O)N(CCC)CCC,,inactive
Clc1ccc(Cl)c(Cl)c1,,inactive
CCC12COCN1COC2,,inactive

# Read-out: Plasminogen activator inhibitor-1 (PAI1), SERPINE1 (gene 5054)
# Assay: BSK_BE3C_PAI1: BioMAP Diversity Plus: BE3C Assay for Plasminogen activator inhibitor-1 (PAI1) Biomarker Activity (AID 2283037)
# Details: primary human bronchial epithelial cells; actives raise or lower the signal
# How it was run: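 In this multiplexed primary-cell system, bronchial epithelial cells receive test chemical and are sampled at 24 h. PAI-1 is read by ELISA, with DMSO serving as negative control for bidirectional fitting.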
SMILES,outcome,AC50
O=C(O)C1C2CCC(O2)C1C(=O)O (centres undefined),inactive,
Nc1ccc(Cl)cc1N,inactive,
OCCCl,inactive,
c1ccc2c(c1)-c1cccc3cccc-2c13,inactive,
CCCCCCCCn1sccc1=O,,7.33 µM (active)
c1ccc(C2CO2)cc1 (centres undefined),inactive,
CC(C)(C)OOC(C)(C)CCC(C)(C)OOC(C)(C)C,inactive,
c1ccc2c(c1)oc1ccccc12,inactive,
CN(C)c1ccc(C(=O)c2ccc(N(C)C)cc2)cc1,inactive,
Oc1ccccc1Cl,inactive,
Clc1ccccc1Cl,inactive,
O=C(N[C@H](c1ccccc1)[C@@H]1CN2CCC1CC2)c1c(Cl)ccc(C(F)(F)F)c1Cl,,29.7 µM (active)
ClCCOCCCl,inactive,
Cc1ccc([N+](=O)[O-])cc1,inactive,
CO[C@@H]1[C@H](OC(=O)NC(=O)CCl)CC[C@]2(CO2)[C@H]1[C@@]1(C)O[C@@H]1CC=C(C)C,,6.98 µM (active)
Nc1ccc([N+](=O)[O-])cc1,inactive,
Nc1ccc(Oc2ccc(N)cc2)cc1,inactive,
CC(C)(O)c1cnn2c(-c3ccc(F)c(-c4c(F)cccc4C#N)c3)cnc2n1,,32.1 µM (active)
OCCCBr,inactive,
[O-][Cl+]O,inactive,
C1=Cc2cccc3cccc1c23,inactive,
CN(C)C(=O)Nc1ccc(Cl)cc1,inactive,
ClC1=C(Cl)C2(Cl)C3C(Cl)C=CC3C1(Cl)C2(Cl)Cl (centres undefined),,35 µM (active)
Cc1ccc(N=C=O)cc1N=C=O,inactive,
O=Cc1ccco1,inactive,
CCCSC(=O)N(CCC)CCC,inactive,
Clc1ccc(Cl)c(Cl)c1,inactive,
CCC12COCN1COC2,inactive,

# Read-out: urokinase plasminogen activator (uPA), PLAU (gene 5328)
# Assay: BSK_BE3C_uPA: BioMAP Diversity Plus: BE3C Assay for urokinase plasminogen activator (uPA) Biomarker Activity (AID 2283038);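 for outcome: uPA protein level quantified by ELISA in cell cultures; uPA read one day after compound addition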
# Details: primary human bronchial epithelial cells; actives raise or lower the signal
# How it was run: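 ELISA for uPA on human primary bronchial epithelial cultures 24 h post-treatment, gain or loss against DMSO. Parallel SRB staining (0.1% after 10% TCA fixation, 560 nm) assessed overt cytotoxicity.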
SMILES,outcome,AC50
O=C(O)C1C2CCC(O2)C1C(=O)O (centres undefined),inactive,
OCCCl,inactive,
c1ccc2c(c1)-c1cccc3cccc-2c13,inactive,
CCCCCCCCn1sccc1=O,,9.51 µM (active)
c1ccc(C2CO2)cc1 (centres undefined),inactive,
Oc1ccccc1Cl,inactive,
Clc1ccccc1Cl,inactive,
O=C(N[C@H](c1ccccc1)[C@@H]1CN2CCC1CC2)c1c(Cl)ccc(C(F)(F)F)c1Cl,,22.4 µM (active)
OCCCBr,inactive,
C1=Cc2cccc3cccc1c23,inactive,
CN(C)C(=O)Nc1ccc(Cl)cc1,inactive,
ClC1=C(Cl)C2(Cl)C3C(Cl)C=CC3C1(Cl)C2(Cl)Cl (centres undefined),inactive,
Cc1ccc(N=C=O)cc1N=C=O,inactive,
O=Cc1ccco1,inactive,
Clc1ccc(Cl)c(Cl)c1,inactive,

# Read-out: Urokinase-type plasminogen activator receptor (uPAR), PLAUR (gene 5329)
# Assay: BSK_BE3C_uPAR: BioMAP Diversity Plus: BE3C Assay for Urokinase-type plasminogen activator receptor (uPAR) Biomarker Activity (AID 2283039);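 for outcome: uPAR protein level measured by ELISA on the cells; cells exposed to compound for one day before measurement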
# Details: primary human bronchial epithelial cells; actives raise or lower the signal
# How it was run: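 Chemically treated human bronchial epithelial cells (lung primary) are assayed for uPAR by ELISA after 24 h, with data fitted in both directions using DMSO as negative control.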
SMILES,outcome,AC50
O=C(O)C1C2CCC(O2)C1C(=O)O (centres undefined),inactive,
Nc1ccc(Cl)cc1N,inactive,
OCCCl,inactive,
c1ccc2c(c1)-c1cccc3cccc-2c13,inactive,
CCCCCCCCn1sccc1=O,,12.9 µM (active)
c1ccc(C2CO2)cc1 (centres undefined),inactive,
CC(C)(C)OOC(C)(C)CCC(C)(C)OOC(C)(C)C,inactive,
c1ccc2c(c1)oc1ccccc12,inactive,
CN(C)c1ccc(C(=O)c2ccc(N(C)C)cc2)cc1,inactive,
Oc1ccccc1Cl,inactive,
Clc1ccccc1Cl,inactive,
O=C(N[C@H](c1ccccc1)[C@@H]1CN2CCC1CC2)c1c(Cl)ccc(C(F)(F)F)c1Cl,,34.5 µM (active)
ClCCOCCCl,inactive,
Cc1ccc([N+](=O)[O-])cc1,inactive,
CO[C@@H]1[C@H](OC(=O)NC(=O)CCl)CC[C@]2(CO2)[C@H]1[C@@]1(C)O[C@@H]1CC=C(C)C,,5.83 µM (active)
Nc1ccc([N+](=O)[O-])cc1,inactive,
Nc1ccc(Oc2ccc(N)cc2)cc1,inactive,
CC(C)(O)c1cnn2c(-c3ccc(F)c(-c4c(F)cccc4C#N)c3)cnc2n1,,36.5 µM (active)
OCCCBr,inactive,
[O-][Cl+]O,inactive,
C1=Cc2cccc3cccc1c23,inactive,
CN(C)C(=O)Nc1ccc(Cl)cc1,inactive,
ClC1=C(Cl)C2(Cl)C3C(Cl)C=CC3C1(Cl)C2(Cl)Cl (centres undefined),inactive,
Cc1ccc(N=C=O)cc1N=C=O,inactive,
O=Cc1ccco1,inactive,
CCCSC(=O)N(CCC)CCC,inactive,
Clc1ccc(Cl)c(Cl)c1,inactive,
CCC12COCN1COC2,inactive,
